# Laboratory results published in the supplement of paper PMC3484114.
# ± gives the standard deviation.
# System: OVCAR-3-derived ovarian cancer stem-like cells (spheroids)
# Test: cell growth relative to untreated control; higher = more growth (less inhibition)
# Conditions: 2.29 µM; 96 h
# Procedure, shortened: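 Percent growth was calculated against untreated wells once blanks were subtracted and Grubbs outliers removed. The cells were OVCAR-3 spheroid-derived stem-like cells, trypsinized and plated at 50,000 cells/mL in stem cell medium on ultra-low attachment 96-well plates for a 24 h preincubation. They were then exposed to compounds at 2.29 uM for 96 h at 37°C, 5% CO2, in 4 replicate wells, and viability was measured by TOX8 resazurin fluorescence (ex 560/em 590 nm) after 4 h.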
row,SMILES,cell growth [%]
1,COc1ccc2cc3[n+](cc2c1OC)CCc1cc2c(cc1-3)OCO2,57.3 ± 7.4
2,CCOC(=O)NC(Nc1ccc(F)cc1)(C(=O)OCC)C(F)(F)F (centres undefined),199 ± 130
3,COc1ccc2c(c1)C=C([N+](=O)[O-])C(C1OC(C)(C)OC1C1COC(C)(C)O1)O2 (centres undefined),84.6 ± 23
4,CCn1c(O)c(C=Nc2ccccc2)s/c1=N/Nc1ncc(CC(=O)Nc2ccccc2C)s1,95.9 ± 16
5,Cc1c2ccnc(C(N)=O)c2c(C)c2c1[nH]c1ccccc12,113 ± 10
6,Oc1ccc(/C=N/NC(=S)Nc2cccnc2)nc1,145 ± 23
7,CCN(CC)CCNc1ccc2nc(C)n3c4ccc(OC)cc4c(=O)c1c23,34.8 ± 9.9
8,CCOC(=O)c1ccc(-c2cc(C)no2)[nH]1,54.8 ± 10
9,CN=c1sc2c(n1C)C(=O)c1ccccc1C2=O,83.2 ± 26
10,O=C1C2=Nc3ccccc3C(O)N2c2ccccc21 (centres undefined),91 ± 12
11,NC1(CCNC(=O)c2ccccc2)CCN(C(=O)c2ccccc2)CC1,118 ± 19
12,CC1(C)CCCC2(C)C3=C(CCC12)C(=O)OC3 (centres undefined),84.4 ± 24
13,CCCCCCCCCCSCC(CO)NC(=O)/C=C/c1c(C)[nH]c(=O)[nH]c1=O (centres undefined),107 ± 23
14,O=C1Cc2c(-c3ccccc3)cc(-c3cccc(Cl)c3)nc2-c2ccccc2N1,99.6 ± 21
15,Cc1ccc(NC(=O)c2cc3ccccc3c(N=Nc3ccccc3O)c2O)c(C)c1,75.2 ± 20
16,COc1ccc2nc(C)cc(NCCCCCCCCCNc3cc(C)nc4ccc(OC)cc34)c2c1,75.9 ± 37
17,O=C1C=C(Nc2cccnc2)c2ccccc2C1=O,59.3 ± 11
18,CCCCOc1ccc(NC(N)=Nc2ccc(Cl)cc2)cc1,124 ± 20
19,O=C(NC(=O)c1c(Cl)nc2sccn12)Nc1ccc(Cl)cc1,136 ± 25
20,COc1ccc(C2c3cc4c(c(OC)c3CC3OCC(=O)C32)OCO4)cc1OC (centres undefined),41.3 ± 11

row,SMILES,cell growth [%]
1,CC(C)c1cccc(O)c(=O)c1,91.8 ± 19
2,COc1ccc(-c2csc(=[N+]3CCCCC3)s2)cc1,80 ± 11
3,COc1cc(OC)c(OC)cc1/C=C/c1ccnc2ccccc12,75.8 ± 10
4,COc1cc2c(c(O)c1OC)-c1c(cc(OC)c(OC)c1OC)C[C@@H](C)[C@@H](C)C2,82 ± 20
5,COC(=O)c1ccc(=O)c2nc3/c(=C/O)c(O)cc(=O)c3[nH]c12,109 ± 44
6,N#CC1CC(c2ccccc2)Nc2cc(Cl)ccc2N1 (centres undefined),80.4 ± 20
7,COc1cc(C(O)CCBr)c(OC)cc1C (centres undefined),86.9 ± 26
8,COC(=O)[C@@H]1[C@H](O)[C@H](C)[C@H](O)[C@H](C)/C=C\C=C(/C)C(=O)Nc2c(C)c(OC(C)=O)c3c(c2O)C(=O)C(C)=C2OCOC(=C23)/C(C)=C/[C@@](C)(O)[C@H](O)[C@@H](C)[C@H]1OC(C)=O,110 ± 22
9,COc1cc(O)c2c(c1)C(=O)c1cc3c(c(O)c1C2=O)C(OC1OC(C)C(O)C(O)C1OC)C(OC)C(C)(O)C3=O (centres undefined),17.1 ± 7.5
10,CC(/C=C/C(O)=C1/C(=O)CNC1=O)=C\[C@@H](C)[C@H]1O[C@]2(C)O[C@@H](C(=O)[C@@H]3O[C@@]32C)[C@@H]1C,60.3 ± 14
11,CC[C@@]1(O)C(=O)OCc2c1cc1n(c2=O)Cc2cc3c(N)cccc3nc2-1,46.5 ± 11
12,O=c1[nH]c2ccc(O)cc2o1,80.8 ± 13
13,O=C(Nc1ccc2c(c1)oc(=O)c1ccccc12)C(Cl)Cl,10.2 ± 2.1
14,COc1cc(/C=C(\OC(C)=O)c2ccc3c(c2)OCO3)cc(OC)c1OC,162 ± 58
15,CN(Cc1cnc2nc(N)nc(N)c2n1)c1ccc(C(=O)NC(CCC(=O)O)C(=O)O)c2ccccc12 (centres undefined),84.7 ± 30
16,Oc1cc2c3c(c1)c1cc4c(cc1c[n+]3CC2)OCO4,97.7 ± 13
17,O=C(OCC12CC3CC(CC(C3)C1)C2)c1ccc(NCc2cc(O)ccc2O)cc1,159 ± 28
18,NC(=O)c1c([N+](=O)[O-])cc(C(F)(F)F)cc1[N+](=O)[O-],63.9 ± 13
19,CC1(O)C=CC(=O)C=C1,116 ± 12
